ALDH1A1 block = blocks purified human ALDH1A1 activity. P00352. Purified ALDH1A1, NADH fluorescence, propionaldehyde substrate. Potency, µM (titrated, usually from 75.3 µM), most hits filed as inhibitors. hit rate 7.3% among 220,000. AID 1030
Target sequence (P00352 whole entry, looked up): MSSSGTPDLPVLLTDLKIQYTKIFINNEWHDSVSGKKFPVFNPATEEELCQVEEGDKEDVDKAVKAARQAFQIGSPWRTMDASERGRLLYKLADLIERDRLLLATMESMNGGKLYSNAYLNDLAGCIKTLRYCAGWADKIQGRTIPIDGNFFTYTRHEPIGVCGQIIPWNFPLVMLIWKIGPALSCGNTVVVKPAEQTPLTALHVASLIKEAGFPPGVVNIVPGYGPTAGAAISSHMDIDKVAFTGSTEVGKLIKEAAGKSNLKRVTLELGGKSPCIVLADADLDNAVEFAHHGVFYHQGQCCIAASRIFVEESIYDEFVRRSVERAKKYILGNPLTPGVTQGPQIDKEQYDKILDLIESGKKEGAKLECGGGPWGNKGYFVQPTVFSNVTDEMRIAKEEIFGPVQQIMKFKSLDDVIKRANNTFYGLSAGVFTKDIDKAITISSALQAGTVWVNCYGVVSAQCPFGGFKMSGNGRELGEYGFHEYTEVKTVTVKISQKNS
HTT aggregate = mutant huntingtin aggregation inhibition; PC12 HttQ103-GFP aggregates, Acumen cytometry, 40 h; Potency, µM (doses to about 46.1 µM), most hits filed as inhibitors; hit rate 1.1% among 220,000; AID 1688; active means well fitted curve in the direction sought with a large enough effect; inconclusive means small, poorly fitted or top-dose-only effect, or another doubt; inactive means no such curve, though single readings can be large; an effect the other way counts as inactive or inconclusive; further: nearly all actives have a fitted effect of over 60% in size
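Quantitative HTS on tebufenozide-induced (100 nM) PC12 cells stably expressing polyQ103 Huntingtin exon 1–GFP. Reduction of bright GFP aggregates, detected by laser scanning cytometry after lysis, identified actives across the titration.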
HTT cytoprotect = protects HTT-Q103 PC12 cells, measured by ATP; PC12 HTT-Q103 induced, cytoprotection, ATP luminescence, 40 h; AID 1471; hit rate 0.14% among 230,000; Potency, µM (top dose mostly 56.4 µM), actives largely listed as activators; active means well fitted curve in the direction sought with a large enough effect; inconclusive means small, poorly fitted or top-dose-only effect, or another doubt; inactive means no such curve, though single readings can be large; an effect the other way counts as inactive or inconclusive; further: nearly all actives have a fitted effect of over 45% in size
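Compounds were screened for protection of PC12 cells against cell death after tebufenozide induction (100 nM final) of mutant Huntingtin exon 1 (Q103) fused to GFP.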
LMNA splice mod = modulators of lamin A splicing. hit rate 0.01% among 200,000. HeLa LMNA splicing GFP/RFP minigene ratio, 48 h. Potency, µM (series often up to 46.1 µM), hits mostly inhibitors; active means well fitted inhibition curve with a large enough effect in the signal ratio, with a control signal flat, not every such curve was filed as active; inconclusive means small, poorly fitted or top-dose-only effect, or effect the other way, or a change in a side signal; the % refers to the signal ratio
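S3 HeLa stable clones carrying a lamin A-EGFP splicing minigene plus DsRed2 were seeded at 600 cells/well in Opti-MEM with 2% FBS, pin-dosed and incubated 48 h at 37°C. Acumen cytometry (488 nm) gave the GFP/RFP total-intensity ratio.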
HPGD inh = blocks human HPGD enzyme activity | hit rate 4.3% among 150,000 | AID 894 | purified HPGD, NADH fluorescence kinetic, PGE2 substrate | Potency, µM, most hits filed as inhibitors | P15428
Target sequence (P15428 whole entry, looked up): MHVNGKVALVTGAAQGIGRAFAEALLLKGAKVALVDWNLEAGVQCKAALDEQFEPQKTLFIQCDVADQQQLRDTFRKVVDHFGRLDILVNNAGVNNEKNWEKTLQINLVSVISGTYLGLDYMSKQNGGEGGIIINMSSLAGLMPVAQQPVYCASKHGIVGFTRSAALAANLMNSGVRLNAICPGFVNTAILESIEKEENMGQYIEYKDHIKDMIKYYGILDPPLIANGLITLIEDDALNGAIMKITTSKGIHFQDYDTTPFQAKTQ
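20 nM HPGD preincubated 15 min at room temperature with compound in 50 mM Tris-HCl pH 8, 0.01% Tween 20. Started with 1 mM NAD+ and 30 uM prostaglandin E2; NADH fluorescence (360/450 nm) read 5 times over 30-s intervals, last minus first.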
Large screens that a line does not name were inactive; ! = not active in a repeat. Compounds with a hit are over-represented: about 8.8% of the library has one in this group of screens. Unless noted, the call rests on the fitted dose curve; in most records, active means well fitted inhibition curve with a large enough effect (not every such curve was filed as active); inconclusive means small, poorly fitted or top-dose-only effect, or another doubt; inactive means no such curve, though single readings can be large or run the other way.

CCOC(=O)C1=NN(c2ccc([N+](=O)[O-])cc2)CC1C(=O)OC (stereo not given)	ALDH1A1 block 1.12µM
Cc1c(C(c2ccc(N(C)C)cc2)c2c(C)n(C)n(-c3ccccc3)c2=O)c(=O)n(-c2ccccc2)n1C	ALDH1A1 block 17.8µM (no result: LMNA splice mod, HPGD inh)
CCOc1ccc(CNS(=O)(=O)c2c(C(=O)N3CCC(C)CC3)c(C)n(C)c2C)cc1OC	none (no result: ALDH1A1 block, HTT aggregate, HTT cytoprotect, HPGD inh)
CCOc1cc2c3c(c1)C(C)CC(C)(C)N3C(=O)C2=O (stereo not given)	ALDH1A1 block 0.398µM
c1ccc(-c2csc3ncnc(NCc4ccccn4)c23)cc1	none (no result: ALDH1A1 block, LMNA splice mod, HPGD inh)
Cn1c(C(=O)NCC2CCCO2)cc2oc3ccccc3c21 (stereo not given)	LMNA splice mod inconclusive, HPGD inh 1.4µM
COCCN(CCOC)c1nc(C)nc2c1nc(-c1ccccc1)n2CCCN(C)C	ALDH1A1 block inconclusive, HPGD inh inconclusive (no result: HTT aggregate, LMNA splice mod)
CN(C)c1ncc2nc(-c3ccc(F)cc3)c(=O)n(C)c2n1	ALDH1A1 block inconclusive (no result: HTT aggregate, HPGD inh)
CCCC(CCC)C(=O)NC1CC(=O)N(c2ccc3c(c2)OCCO3)C1 (stereo not given)	none (no result: ALDH1A1 block, HTT aggregate, HTT cytoprotect, HPGD inh)
COc1cccc(N2CCN(c3ncnc4c3cnn4-c3ccc(C)cc3C)CC2)c1	ALDH1A1 block inconclusive, HTT aggregate 22µM, LMNA splice mod inconclusive, HPGD inh inconclusive
Cc1cc(/C=C2/NC(=O)NC2=O)c(C)n1-c1ccc(N2CCOCC2)cc1	ALDH1A1 block inconclusive (no result: HTT cytoprotect, HPGD inh)
COc1ccc2c(c1)C(=O)C(=O)N2	ALDH1A1 block 22.4µM
O=C1CCCCC1c1cccc2ccccc12 (stereo not given)	none (no result: HTT aggregate, HTT cytoprotect, LMNA splice mod)
COc1cccc(CNC(=O)CSc2nc3ccccc3nc2Cc2ccc(C)cc2)c1OC	none (no result: ALDH1A1 block, HTT aggregate, HTT cytoprotect, HPGD inh)
COc1cc(NCCCC(C)N)c2ncccc2c1 (stereo not given)	ALDH1A1 block 22µM, HTT aggregate 18µM!
CC(C(=O)Nc1ccccc1-c1ccccc1)N1CCCCC1 (stereo not given)	ALDH1A1 block 20µM
C[C@H]1Cc2c(-c3ccccc3)nc3c(c2CO1)CN(C(=O)NCc1ccco1)CC3	none (no result: HTT aggregate)
CCOc1ccc(Br)cc1CNc1ccc2c(c1)OCCO2	none (no result: HPGD inh)
Fc1ccc(Sc2cc(Cl)c(-c3ccccc3)nn2)cc1	ALDH1A1 block inconclusive
CCn1ccc(-c2ccccc2)c(C#N)c1=O	ALDH1A1 block inconclusive (no result: HPGD inh)
CC(=O)c1ccc(NC(=S)NC(=O)c2c(Cl)c(C)nn2C)cc1	ALDH1A1 block inconclusive (no result: HTT cytoprotect)
O=C(NNc1c2ccccc2nc2ccccc12)c1ccccc1O	LMNA splice mod 17.8µM
N#Cc1cn(-c2ccccc2)nc1-c1ccc2c(c1)OCCO2	none
CC1CCCN(C(=O)CN2CCN(C(=O)c3ccco3)CC2)C1 (stereo not given)	ALDH1A1 block 22.4µM
CNC(=O)c1ccc(Nc2nnc(-c3ccc(C)c(S(=O)(=O)NCC4CCCO4)c3)c3ccccc23)cc1 (stereo not given)	ALDH1A1 block inconclusive, HPGD inh 25µM
CCOC(=O)c1c(-c2ccc(OC)cc2)csc1/N=C/C1C(=O)CCCC1=O	ALDH1A1 block 5µM, HTT aggregate inconclusive (no result: HPGD inh)
Cc1ccc(-n2ncc(C(=O)N3CCN(c4cc(Cl)ccc4C)CC3)c2C2CCN(C(=O)OC(C)(C)C)CC2)cc1	none (no result: ALDH1A1 block, HTT aggregate, HTT cytoprotect, HPGD inh)
Cn1c(=O)n(C)c2cc(NS(=O)(=O)c3ccc(Br)s3)ccc21	none (no result: HPGD inh)
CCN=C1SC(CC(=O)Nc2ccc(C(F)(F)F)cc2)C(=O)N1CC (stereo not given)	none
Cc1ccc(N2CCN(C(=S)Nc3ccccc3)CC2)cc1	none (no result: LMNA splice mod, HPGD inh)
CN(NS(=O)(=O)c1ccc(Cl)cc1)c1nc(C(F)(F)F)nc2ccccc12	HTT aggregate 10µM, LMNA splice mod inconclusive (no result: HPGD inh)
COc1cccc(-c2ccc(SCC(=O)c3ccccc3)nn2)c1	ALDH1A1 block inconclusive (no result: HPGD inh)
CN(c1ccc(C(=O)NCC2CCCO2)cc1)S(=O)(=O)c1ccccc1 (stereo not given)	HPGD inh 14µM
COc1ccccc1C1C2=C(N=c3s/c(=C/c4cccc(OCC(=O)O)c4)c(=O)n31)c1ccccc1CC2 (stereo not given)	ALDH1A1 block inconclusive, HTT aggregate inconclusive, LMNA splice mod inconclusive, HPGD inh 28µM
Cc1cc(C)c(NC(=O)C2CCCN2CCOC(=O)c2cccc([N+](=O)[O-])c2)c(C)c1 (stereo not given)	ALDH1A1 block 40µM, HTT aggregate inconclusive
CN1CC2(C)OC(=O)C(Cl)=C2CC1c1ccccc1 (stereo not given)	ALDH1A1 block 13µM (no result: HTT cytoprotect)
O=C(CCc1ccccc1)NC(c1cccs1)c1cc(Cl)c2cccnc2c1O (stereo not given)	ALDH1A1 block inconclusive (no result: LMNA splice mod, HPGD inh)
COc1ccc(C)cc1NC(=O)C(c1ccccc1)N1CCNC(=O)C1 (stereo not given)	ALDH1A1 block 18µM (no result: HPGD inh)
O=C(NCc1ccccc1Cl)c1cnc2n(c1=O)CCS2	ALDH1A1 block 14.1µM
CC[N+]1(C)CCC(=C2c3ccccc3CC(=O)c3sccc32)CC1 (stereo not given)	none
O=c1cc(Cl)c(-c2ccccc2)n[nH]1	HPGD inh 28µM
CCCCC/C=C\C/C=C\C/C=C\C=C\C(=O)CCCC(=O)O	none (no result: HTT aggregate, LMNA splice mod)
CC1CCCN(c2ncnc3c2cnn3-c2ccc(F)cc2)C1 (stereo not given)	none (no result: ALDH1A1 block, HTT aggregate, HTT cytoprotect, HPGD inh)
COc1ccc(C(=O)CSc2ccc(-c3ccccc3)nn2)cc1	ALDH1A1 block 7.94µM, LMNA splice mod inconclusive, HPGD inh inconclusive
C=CCNC(=O)/C(C#N)=C\c1cc(Cl)c(O)c(OCC)c1	ALDH1A1 block inconclusive, LMNA splice mod inconclusive
COc1ccc(C2C(C(=O)N3CCN(c4ccccc4)CC3)c3ccccc3C(=O)N2C)cc1 (stereo not given)	ALDH1A1 block 2.24µM
CCCCCCN1C=CC=C/C1=C/C=C(C#N)C#N	LMNA splice mod inconclusive, HPGD inh 11µM (no result: HTT cytoprotect)
O=C1CC(c2ccccc2)CC(O)=C1C=NCCN1CCN(Cc2ccccc2)CC1 (stereo not given)	LMNA splice mod inconclusive (no result: HPGD inh)
COc1cc(CO)ccc1OCc1nnnn1-c1ccc(C)cc1	LMNA splice mod inconclusive (no result: HTT cytoprotect, HPGD inh)
Cc1c(-c2ccccc2)sc(N)c1C(=O)N1CCOCC1	ALDH1A1 block 12.6µM, HPGD inh 8.91µM
Cc1cc(NC(=O)CSc2cn(CCNC(=O)c3ccc(F)cc3)c3ccccc23)no1	ALDH1A1 block inconclusive, LMNA splice mod inconclusive
CC(CC(=O)NC1CCCC1)c1ccccc1 (stereo not given)	HPGD inh 2.5µM
COC(=O)c1sc(NC(=O)c2cccc([N+](=O)[O-])c2)c(C(N)=O)c1C	ALDH1A1 block 10µM, LMNA splice mod inconclusive, HPGD inh 28.2µM (no result: HTT cytoprotect)
Cc1cccc(NNC(N)=S)c1	ALDH1A1 block 8.9µM (no result: LMNA splice mod, HPGD inh)
